Shn3 3UTR inh = reduces Shn3 3'UTR luciferase signal in osteoblasts; Clone20 osteoblast Shn3 3'UTR firefly luciferase, 24 h; inhibition, % at 12.5 µM; 0.52% of 360,000 active;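 active = mean inhibition of at least 75% with every replicate also reaching 75%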;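 also: 0% = median of neutral control wells and 100% = pilot-screen positive control compound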
Calb FLC = affects C. albicans growth with fluconazole | C. albicans CaCi-2 (fluconazole-resistant clinical isolate) + fluconazole, Alamar Blue growth, 48 h | growth inhibition, % (no concentration beside the values) | 0.57% of 300,000 active;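 active = growth inhibition above about 58% in most replicates, limit read from the data, passing the limit was not always enough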;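 also: all wells also contain fluconazole at 8 µg/ml as a sub-toxic cotreatment; 0% = median of DMSO wells and 100% = median of geldanamycin control wells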
Beta cell apopt = beta cell apoptosis inhibition | 0.8% of 300,000 active | protection from apoptosis, % (test concentration not listed) | INS-1E cytokine-induced death, ATP luminescence, 48 h; percent of positive-control rescue, neutral wells zero;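 active = Every replicate reaches about 75%, or at least half do and their mean reaches it too, limit read from the data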;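 also: 0% = cytokine-treated negative control wells and 100% = positive control rescue; higher means more ATP so stronger rescue from cytokine killing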
697 NFkB inh = lowers PMA/ionomycin-induced NF-kB signal in 697 B cells. 697 B-cell NF-kB luciferase reporter, 16 h. inhibition, % at 4 µM. 0.33% of 330,000 active; in the data active = inhibition above about 35%
Jurkat NFkB inh = lowers PMA/ionomycin-induced NF-kB signal in Jurkat cells | PMA/ionomycin-induced NF-kB luciferase reporter, luminescence | inhibition, % at 4 µM | 0.53% of 330,000 active | AID 435003; in the data active = inhibition above about 50%
Jurkat NFkB conf = inhibitors of the PMA/ionomycin-induced NF-kB reporter in Jurkat cells, retest. shares compounds with Jurkat NFkB inh. 27% of 2,700 active. Jurkat NF-kB luciferase, 16 h. inhibition, % at 4 µM;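 active = inhibition reaching about 45% at 4 µM in either replicate, limit read from the data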;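 also: plate controls were PMA/ionomycin stimulated DMSO wells for no effect and unstimulated DMSO wells for full effect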
Starred values were filed as active, the others as inactive; nt = not tested or not shown. This is a sample that favours compounds with a hit; in the whole collection about 2% have one here.

SMILES	Shn3 3UTR inh	Calb FLC	Beta cell apopt	697 NFkB inh	Jurkat NFkB inh	Jurkat NFkB conf
Cc1nn(C)cc1C(C)NC(=O)c1cc(COc2ccc(F)c(F)c2)on1 (stereo unspecified)	-3.0	0.3	1.5	3.0	-10.3	nt
CC1CSC(N(C(=O)c2ccc(S(C)(=O)=O)cc2)c2ccc(Cl)cc2)=N1 (stereo unspecified)	-35.3	-31.2	-3.2	-7.3	-0.4	nt
Cn1c(/C=N/Nc2nc3ccccc3[nH]2)nc2ccccc21	-89.6	79.8	18.2	-238.9	-170.6	-105.1
Fc1ccccc1OCCSc1nnnn1-c1ccccc1	-39.8	13.5	-4.0	-159.6	-174.4	-139.2
CCOC(=O)c1c(NC(=O)N/N=C/c2ccc(O)c(OC)c2)sc(C(C)=O)c1C	nt	-2.1	1.2	-197.6	58.0*	32.7
COc1ccc(CC(=O)N(C)Cc2ccc(Cl)cc2)cc1S(=O)(=O)N1CCOCC1	1.3	5.6	-5.1	-22.3	-5.9	nt
Cc1ccc2c(c1)C(=C(C#N)C#N)CCN2	9.4	nt	nt	nt	nt	nt
CCOCCc1nnc(NC(=O)CCS(=O)(=O)c2ccccc2)s1	-5.7	48.5	-24.5	18.7	6.1	nt
COc1ccc(N=C2C(=Nc3ccc(OC)cc3)N(c3ccc(OC)cc3)C(=S)N2C(=O)c2ccc(OC)cc2)cc1	-23.5	-5.2	3.1	11.6	-7.9	nt
COc1ccc(N2CCN(C(=O)CSc3nnc(C4CC4)n3C3CC3)CC2)cc1	-17.2	nt	nt	nt	nt	nt
CCCCC(=O)N(C)c1c(CC)nc2c(OCC=C(C)C)cccn12	2.0	nt	nt	nt	nt	nt
Cc1cccc(N2CCCC2=Nc2ccc(Br)cc2C#N)c1	8.4	-5.1	-0.6	6.0	62.0*	8.9
Cc1ccc(-c2cc(-c3ccccc3)no2)c(O)c1	-12.0	-34.5	-3.4	nt	nt	nt
Cc1cc(S(=O)(=O)N2CCN(c3ccccc3F)CC2)ccc1-n1cnnn1	16.4	-4.4	4.5	-5.3	-16.5	nt
Cc1cccc(C)c1NS(=O)(=O)c1ccc(-c2cnc(C3CC3)o2)cc1	28.7	0.1	nt	-247.5	59.0*	64.5*
COc1ccc(N=C2C(=Nc3ccc(OC)cc3)N(c3ccc(N(C)C)cc3)C(=S)N2c2ccc(OC)cc2)cc1	-13.6	-11.3	-4.5	29.6	70.4*	-40.9
CC1(C(=O)OCC(=O)Nc2nnc(-c3ccccc3)o2)CC1(Cl)Cl (stereo unspecified)	0.6	-2.0	-2.4	8.2	9.2	nt
COc1cc(C(C)n2nnc3ccccc32)ccc1O (stereo unspecified)	-3.5	nt	nt	nt	nt	nt
CCOC(=O)c1c2c(n(C)c1C)C(=O)C(=O)c1ccc(Br)cc1-2	94.1*	-33.0	57.2	3.2	52.0*	32.9
O=[N+]([O-])c1ccc(N/N=C/c2ccccc2O)cc1	-4.9	-27.9	16.4	-32.8	60.7*	-30.6
O=c1nc2ccc(Cl)cn2c2ccc(S(=O)(=O)N3CCOCC3)cc12	-5.6	14.9	-1.9	14.4	11.2	nt
COc1ccc(C2C3=C(CC(C)(C)CC3=O)Nc3cc4c(cc32)OCO4)cc1 (stereo unspecified)	14.4	-3.8	-11.1	10.7	-4.5	nt
O=[N+]([O-])c1cccc(N=Nc2ccc(O)cc2O)c1	7.7	nt	nt	nt	nt	nt
Nc1ccc(-c2nnc(-c3ccc(N)cc3)o2)cc1	-96.2	7.9	nt	-89.5	-110.1	nt
Cc1nc(-c2ccc(NC(=O)c3ccco3)cc2)cs1	67.2	-11.9	17.7	-162.3	52.1*	36.8
SMILES	Shn3 3UTR inh	Calb FLC	Beta cell apopt	697 NFkB inh	Jurkat NFkB inh	Jurkat NFkB conf
CCC(Sc1nc2ccncc2[nH]1)C(=O)Nc1cc(Cl)ccc1C (stereo unspecified)	5.6	-0.5	-8.1	3.0	0.4	nt
O=[N+]([O-])c1ccccc1S(=O)(=O)N1CCN(S(=O)(=O)c2ccc3c(c2)OCCO3)CC1	11.2	nt	-6.4	15.5	12.2	nt
O=C(Nc1ccc(NC(=O)C23CC4CC(CC(C4)C2)C3)cn1)c1ccco1	-100.8	0.0	-2.7	-101.0	-151.1	-65.8
Clc1cccc(Cl)c1C[n+]1ccc2ccccc2c1	13.0	-14.7	11.8	-46.4	11.2	nt
CCC(=NCCc1c(C)[nH]c2ccc(OC(F)(F)F)cc12)C1=C(O)CC(c2ccccc2)CC1=O (stereo unspecified)	32.8	21.9	40.5	-28.3	67.0*	16.5
CC1CC(C)CN(C(CCc2ccccc2)C(=O)NC2CCCCC2)C1 (stereo unspecified)	-7.5	nt	nt	nt	nt	nt
CCCc1c(C)[nH]c2ccc(C(=O)O)cc2c1=S	8.4	-1.9	nt	nt	nt	nt
CCOC(=O)Cc1n[nH]c(=O)c2ccccc12	-2.7	-15.9	-3.7	15.0	3.5	nt
COc1ccc(NC(=O)C(=O)NCCC2CCCCN2S(=O)(=O)c2cccs2)cc1 (stereo unspecified)	38.3	-7.0	nt	-26.8	60.8*	35.2
COc1ccc(OC)c(Nc2cc(-c3ccccc3)nc(N)n2)c1	nt	-7.7	15.4	29.7	56.5*	44.2
CCN(c1ccccc1)S(=O)(=O)c1cccc(C(=O)N(C)CC(=O)Nc2ccc(F)c(F)c2F)c1	5.9	nt	nt	nt	nt	nt
CCOc1cc(S(=O)(=O)NCc2cccs2)ccc1Cl	5.6	-3.2	-1.2	-0.5	-3.2	nt
O=C(/C=C/c1cccc(F)c1)N1CCc2ccccc21	-39.6	15.7	8.3	-245.1	-197.0	-140.2
O=c1c(Cc2c(F)cccc2Cl)c(O)ccn1CC1CCCO1 (stereo unspecified)	6.9	-5.8	-3.9	0.7	10.3	nt
O=C(NCC1CCCO1)c1cc(Br)c(Br)s1 (stereo unspecified)	5.1	11.1	nt	7.5	9.6	nt
O=[N+]([O-])c1cc2cccnc2c2ncccc12	-1.5	12.2	1.9	-33.9	-3.8	nt
O=[N+]([O-])c1ccc(NN=Cc2ccccc2O)nc1	35.3	nt	nt	nt	nt	nt
CCOC(=O)C(C)Oc1cccc2c(=O)n(CC(=O)NCCc3ccccc3)ccc12 (stereo unspecified)	-13.5	6.6	-0.7	23.2	-3.7	nt
Cc1ccc(S(=O)(=O)N2C[C@H]3C(=O)C[C@@H](c4ccccc4F)N(S(=O)(=O)c4ccc(C)cc4)[C@H]3C[C@H]2c2ccccc2)cc1	23.3	nt	nt	nt	nt	nt
COc1ccccc1NC(=O)C1=C(C)Nc2nnnn2C1c1ccccc1OC (stereo unspecified)	13.9	2.8	-2.3	-5.8	8.2	nt
Cn1c(=O)c2c(-c3ccccc3)n(-c3cc([N+](=O)[O-])ccc3O)cc2n(C)c1=O	-22.4	nt	nt	nt	nt	nt
CC1=Nn2c(nnc2-c2n[nH]c3c2CCC3)SC1	-0.8	0.5	-3.5	23.0	-14.6	nt
Cc1ccc2c(c1)-c1nc3ccccc3cc1C2=NC1CCCCC1	-60.7	nt	2.0	nt	nt	nt
CCCCC(=NCCc1c(C)[nH]c2ccc(OC)cc12)C1=C(O)CC(c2ccccc2)CC1=O (stereo unspecified)	19.5	25.7	29.5	-55.5	69.0*	13.4
COc1ccc(/C=C/C(=O)c2cc(F)ccc2OC(=O)c2ccccc2C)cc1OC	9.3	25.2	49.7	-97.7	59.7*	9.2
COc1ccc(C(=O)OCc2c(-c3ccccc3)ncc3ccccc23)cc1	13.3	nt	-5.0	-2.1	0.2	nt
CC(/C=N/Nc1nc(C)cc(=O)[nH]1)=C\c1ccccc1	-36.6	60.6	-5.7	7.0	6.6	nt

Compound activity from PubChem BioAssay.
